Screens as filed in PubChem.
An excerpt weighted towards active compounds, which were near 7.5% of everything screened.
FLuc modulator – qHTS profiling assay for firefly luciferase inhibitor/activator using purifed enzyme and Km concentrations of substrates (counterscreen for miR-21 project); hit rate 6.9% among 360,000; Luciferin 4-monooxygenase (Photinus pyralis), P08659; AID 588342, 2011; purified FLuc, Km substrates, luminescence inhibition; Potency, µM (series often up to 57.5 µM), for inactives: at the highest dose activity change, negative = inhibition, hits mostly inhibitors;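 note: plate controls were vehicle for no effect and reference inhibitor for full effect; nearly all actives have a fitted effect of over 55% in size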
Target sequence (P08659 whole entry, looked up): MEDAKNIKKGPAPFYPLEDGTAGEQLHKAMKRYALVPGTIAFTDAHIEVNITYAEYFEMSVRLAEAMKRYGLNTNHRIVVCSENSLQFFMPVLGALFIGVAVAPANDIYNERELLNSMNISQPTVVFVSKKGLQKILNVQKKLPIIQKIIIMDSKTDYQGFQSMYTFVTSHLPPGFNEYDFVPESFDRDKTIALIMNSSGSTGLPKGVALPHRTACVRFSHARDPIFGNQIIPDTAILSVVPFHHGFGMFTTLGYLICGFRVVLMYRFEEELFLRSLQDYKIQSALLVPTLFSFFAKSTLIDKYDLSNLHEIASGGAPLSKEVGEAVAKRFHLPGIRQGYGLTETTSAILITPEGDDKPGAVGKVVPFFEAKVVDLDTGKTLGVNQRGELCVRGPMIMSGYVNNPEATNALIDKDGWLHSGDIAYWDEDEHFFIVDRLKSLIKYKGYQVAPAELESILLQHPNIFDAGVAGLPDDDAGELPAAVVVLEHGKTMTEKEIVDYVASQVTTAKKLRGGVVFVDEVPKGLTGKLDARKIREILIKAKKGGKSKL
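Purified P. pyralis luciferase (10nM final) with 10uM D-luciferin and 10uM ATP (Km levels) in 50mM Tris acetate pH 7.5, 10mM Mg acetate, 0.01% Tween-20, 0.05% BSA; qHTS 6-point titration, ~60 µM downward; luminescence read.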
KinaseGlo FLuc – Counterscreen for Luciferase (Kinase-Glo TM) Inhibition | Kinase-Glo luciferase, ATP luminescence, 8 min | hit rate 0.28% among 200,000 | Potency, µM (doses to about 38.3 µM), without a hit: at the top dose activity change, negative = inhibition, hits mostly inhibitors; note: % is set by controls: 0 for no effect and ±100 for the full control effect; nearly all actives have a fitted effect of over 60% in size
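Luminescence was the read-out, taken after 8-minute incubation at ambient temperature. Luciferase turned over luciferin with 10 uM ATP in imidazole pH 7.2 buffer containing KCl, MgCl2, Tween 20 and BSA.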
NPC1 promoter act – qHTS Assay for NPC1 Promoter Activators; Huh7 NPC1 promoter luciferase reporter, 24 h; Potency, µM (top dose mostly 9.22 µM), without a hit: at the highest dose activation, most hits filed as activators; hit rate 2.4% among 320,000; AID 485313, 2010; note: % of control where 0% means no effect; nearly all actives have a fitted effect of over 60% in size
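Stable NPC1-promoter luciferase Huh7 line; cpd (DMSO) 24 h, 37 °C, 5% CO2; Amplite luciferase reagent 10 min RT; luminescence readout. qHTS format.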
Rab9 promoter act – qHTS Assay for Rab9 Promoter Activators; Potency, µM (series often up to 9.22 µM), for inactives: at the top dose activation, negative = inhibition, usual class: activators; Huh7 Rab9 promoter-luciferase reporter, luminescence, 24 h; hit rate 2.8% among 320,000; note: % of control where 0% means no effect; nearly all actives have a fitted effect of over 60% in size
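Steps: seed 1500 Huh7 Rab9-luc cells per well, rest 2 h at 37 °C; add compound in DMSO; incubate 24 h; add luciferase reagent, 10 min ambient; read luminescence.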
SMN2 splice up – qHTS Assay for Enhancers of SMN2 Splice Variant Expression; HEK293 SMN2-luciferase splicing reporter, luminescence, 30-36 h; Potency, µM (top dose mostly 46.1 µM), for the others: at the top dose activity change, positive = activation, hits mostly activators; hit rate 2.8% among 210,000; note: % of control where 0% means no effect; nearly all actives have a fitted effect of over 55% in size
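HEK293 cells carry an SMN2 minigene-luciferase reporter in which exon 7 inclusion puts luciferase in frame. Cells were seeded at 2000 cells/well, attached for 10-12 hours, then exposed to compounds for 30-36 hours at 37C before ONE-Glo luminescence.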
ELG1 genotoxic – qHTS screen for small molecules that induce genotoxicity in human embryonic kidney (HEK293T) cells expressing luciferase-tagged ELG1; Potency, µM (doses to about 46 µM), for inactives: at the top dose activity change, positive = activation, most hits filed as activators; hit rate 1.3% among 330,000; AID 504466, 2011; HEK293T ELG1-luciferase reporter, luminescence, 16 h; note: % of control where 0% means no effect; nearly all actives have a fitted effect of over 60% in size
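DMSO vehicle served as control against compound-treated ELG1-luciferase HEK293T cells; exposure lasted 16 hr at 37 °C and 5% CO2, followed by ONE-Glo luminescence detection after 30 min.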
* = called active by the depositor; ? = inconclusive; . = no result given; [ ] = another dose, or the depositor's remark. Calls come from the whole dose curve; as a rule, active = well fitted curve in the direction sought with a large enough effect; inconclusive = small, poorly fitted or top-dose-only effect, or another doubt; inactive = no such curve, though single readings can be large; an effect the other way counts as inactive or inconclusive. Potency is the fitted concentration of half-maximal effect.

SMILES | FLuc modulator | KinaseGlo FLuc | NPC1 promoter act | Rab9 promoter act | SMN2 splice up | ELG1 genotoxic
O=C(O)C[C@H](S)C(=O)O | . | -1%[7.66 µM] | . | . | 7%[9.22 µM] | .
CCCNC(=O)c1cc(Cl)c(NC(=O)C2=CSCCO2)cc1OC | 19µM* | . | ? | ? | . | 17%
CCOC(=O)c1ccc(N2C=C(C(=O)OC)C(c3ccc(OC)c(O)c3)C(C(=O)OC)=C2)cc1 | 17µM* | . | 1% | 1% | . | 5%
COc1cccc(C(=O)Nc2cccc(OCC(=O)c3ccccc3)c2)c1 | 12µM* | -4% | 2% | 2% | -17% | -15%
CN(c1ccccc1)c1ccc(/C=C/[N+](=O)[O-])cc1 | 11µM* | -4% | 9% | 17% | -84% | -6%
COC(=O)c1ccc(C(NC(=O)OCc2ccccc2)/C(=C/[C@@H](C)C(=O)NCc2cc(C)n(C)n2)c2cccnc2)cc1 (stereo not given in full) | . | -2% | . | . | -10% | .
Cc1ccc(C(=O)N/N=C2\CCCc3ccccc32)c(C)c1 | 6µM* | -2% | 2.8µM* | ? | 13µM* | 13%
COC(=O)Cc1c(C)nc2nc(-c3ccc(C)cc3)[nH]n2c1=O | 8.5µM* | -2% | 15% | 21% | 8% | ?
CC1CCc2c(nc3sc4c(c3c2N)CCCC4)C1 (stereo not given) | 4.8µM* | -14% | ? | ? | ? | 2%
O=C(C[C@@H]1C/C=C\C[C@H](NC(=O)OCC2c3ccccc3-c3ccccc32)C(=O)O[C@H](c2ccccc2)CNC1=O)NCCO | . | . | . | . | . | -4%
Cc1ccc(C(=O)c2cnc3cc4c(cc3c2S(=O)(=O)c2ccccc2)OCCO4)cc1 | 1.7µM* | 4% | 14% | 13% | -85% | 11%
Cn1cccc1/C=N/NC(=O)Cc1cccs1 | -17% | . | 9% | 14% | . | 3%
COc1ccc(C2=NOC(Cn3nc(-c4ccccc4)cc3C(=O)O)C2)cc1 (stereo not given) | 4.8µM* | . | 0% | -5% | . | 7%
CN(c1ccccc1)S(=O)(=O)c1cccc(NC(=O)COc2cccc([N+](=O)[O-])c2)c1 | . | . | -3% | 1% | . | -4%
CC(C)(CNS(=O)(=O)c1ccc2ccccc2c1)N1CCOCC1 | 3% | . | 0% | -3% | . | 0%
O=C(Nc1nncs1)C1CC(=O)N(CCc2ccc(F)cc2)C1 (stereo not given) | -1% | . | 3% | -2% | . | -1%
O=C1C(c2c(O)[nH]c3ccccc23)=Nc2ccccc21 | -29% | . | 20% | ? | -16% | .
COc1ccc(-n2nc(C(=O)c3cccs3)cc(-c3nc4ccccc4[nH]3)c2=N)cc1 | -1% | -1% | -6% | 0% | ? | 23µM*
Cc1ccc2c(Cl)c(C(=O)Nc3ccc4c(c3)OCO4)sc2c1 | -28% | -1% | ? | 2µM* | ? | 18%
COc1ccc(C(=O)NNC(=O)CSc2nnc(COc3ccccc3OC)n2C)cc1 | -15% | -3% | -2% | -2% | ? | 5%
COc1cc(/C=C(\C#N)C(=O)NCC2CCCO2)ccc1OC(C)C (stereo not given) | ? | 2% | 3% | -1% | -9% | -1%
O=C(COC(=O)c1ccco1)c1ccccc1 | 6µM* | . | -7% | 0% | . | ?
COc1ccc(C(=O)CSc2nccn2C)c(OC)c1 | 13µM* | . | 4µM* | 3.5µM* | . | ?
CCOc1ccc(CNC(=O)Cc2ccc(NC(=O)N3CCSc4ncccc43)cc2)cc1 | -5% | . | . | . | . | .
Cc1cc(C(=O)Cn2nnc3ccccc3c2=O)c(C)n1-c1c(C)n(C)n(-c2ccccc2)c1=O | 1% | 3% | 0% | -7% | 6% | 0%
SMILES | FLuc modulator | KinaseGlo FLuc | NPC1 promoter act | Rab9 promoter act | SMN2 splice up | ELG1 genotoxic
O=C(Nc1ccc2oc(-c3cccnc3)nc2c1)c1ccco1 | 15µM* | 1% | ? | ? | 3% | 16%
Cc1cc(Cl)ccc1NC(=S)Nc1ccccn1 | -16% | 2% | ? | ? | ? | 6%
CN(C)c1ccc(/C=C/C(=O)c2ccccc2O)cc1 | 0.6µM* | -15% | 3.5µM* | ? | . | ?
CSc1nnc(C2CCN(CC(=O)Nc3ccccc3N3CCOCC3)CC2)n1C | 1% | . | -2% | -2% | . | 0%
COc1ccc(C(=O)Nc2cccc(-c3cc4ccccc4oc3=O)c2)cc1[N+](=O)[O-] | 3% | -1% | -7% | -3% | -18% | -1%
CCOC(=O)C1CCN(C(=O)CNC(=O)c2nn(-c3ccc(OC)c(OC)c3)c(=O)c3ccccc23)CC1 | 4.8µM* | . | 13% | 17% | . | -2%
COc1ccc(OCCSc2ncccn2)cc1 | 7.6µM* | -2% | 2.2µM* | 1.6µM* | 14µM* | 3.7µM*
COc1ccc(Cl)cc1Nc1nc(-c2cccnc2)cs1 | ? | . | 1% | -3% | . | 0%
O=C(Nc1cccnc1Cl)c1ccc2c(Cl)c3c(nc2c1)CCC3 | 0.85µM* | -1% | 1µM* | 0.71µM* | ? | 2.3µM*
CC(C)Nc1cc(C(C)(C)C)nc2c(-c3ccccc3)cnn12 | 11µM* | . | ? | 2.8µM* | . | ?
Cc1ccc(C)n1-c1ccc(-c2nnco2)cc1 | -16% | 0% | 0% | 2% | 7% | 10%
CCOC(=O)c1ccccc1NC(=O)CSc1nnc(CC)n2c1cc1occc12 | -2% | . | . | . | . | .
COC(=O)Cc1[nH]n(-c2nc3ccccc3s2)c(=O)c1C(C)=Nc1ccc(C)cc1 | ? | -6% | -34% | -44% | -94% | -12%
CSc1nnc2c(n1)c(C)nn2-c1cccc(C)c1 | 13µM* | -3% | 3% | -5% | 14% | 1%
CSc1ccccc1OCc1cc(C(=O)N2CCC[C@H]2C(N)=O)no1 | -1% | . | -2% | 5% | . | 2%
Oc1c(C=Nc2ccccc2Cl)[nH]c2ccccc12 | ? | . | 2.8µM* | 3.5µM* | . | ?
CC(C)c1ccc(-c2noc(SCC(=O)N3CCN(c4ccc(F)cc4)CC3)n2)cc1 | -14% | . | . | . | . | .
CCc1ccc(NC(=O)N(Cc2c[nH]c3ccccc23)C2CCCCC2)cc1 | -2% | . | . | . | 9% | .
CCOc1ccccc1/C=C/c1nc2ccccc2[nH]c1=O | -10% | . | 3.2µM* | 4µM* | . | 5%
O=c1c2ccccc2oc2ccc(Oc3ccccc3)cc12 | 4.3µM* | . | 2.8µM* | 1.8µM* | . | ?
Cc1ccc(C)c(NC(=O)CSc2nnc3[nH]c(=O)cc(-c4ccccc4)n23)c1 | 0.95µM* | . | . | . | . | .
O=C1Nc2ccccc2N(O)N1c1cc(-c2ccccc2Cl)no1 | 6µM* | 0% | ? | 18% | 3% | -1%
